PNC inhibitor: perinucleolar compartment assembly inhibition. PC3M PTB-GFP, PNC prevalence imaging, 16 h; stronger effect = lower value. activity change (PNC), negative = inhibition, % at 10 µM. hit rate 3.1% among 140,000. AID 2417;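 active = readout at or below -70, meaning at least 70% loss of cells showing the perinucleolar compartment, a nuclear body marking cancer cells; inconclusive = readout between -30 and a set limit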;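 also: plate controls were DMSO wells for no effect and camptothecin positive control wells for full effect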
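PC3M cells stably expressing PTB-GFP, 750–1000 cells/well, treated 16 h at 37 °C with compound (23 nl of library stock), in duplicate. After paraformaldehyde fixation and Hoechst stain, imaged at 20x; PNC prevalence scored by image analysis.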
HPGD inh: HPGD (human) dehydrogenase inhibition | purified HPGD, NADH fluorescence kinetic, PGE2 substrate | Potency, µM, for inactives: top-dose activity change, negative = inhibition, actives largely listed as inhibitors | hit rate 4.3% among 150,000 | AID 894; also: potency is read from the fitted curve at half-maximal effect
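20 nM HPGD preincubated 15 min at room temperature with compound in 50 mM Tris-HCl pH 8, 0.01% Tween 20. Started with 1 mM NAD+ and 30 uM prostaglandin E2; NADH fluorescence (360/450 nm) read 5 times over 30-s intervals, last minus first.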
ALDH1A1 block: inhibitors of human aldehyde dehydrogenase 1A1 | Potency, µM (series often up to 75.3 µM), for inactives: at the top dose activity, negative = inhibition, most hits filed as inhibitors | Purified ALDH1A1, NADH fluorescence, propionaldehyde substrate | hit rate 7.3% among 220,000;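 also: potency is read from the fitted curve at half-maximal effect; plate controls were no enzyme wells and a reference inhibitor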
Target sequence (P00352 whole entry, looked up): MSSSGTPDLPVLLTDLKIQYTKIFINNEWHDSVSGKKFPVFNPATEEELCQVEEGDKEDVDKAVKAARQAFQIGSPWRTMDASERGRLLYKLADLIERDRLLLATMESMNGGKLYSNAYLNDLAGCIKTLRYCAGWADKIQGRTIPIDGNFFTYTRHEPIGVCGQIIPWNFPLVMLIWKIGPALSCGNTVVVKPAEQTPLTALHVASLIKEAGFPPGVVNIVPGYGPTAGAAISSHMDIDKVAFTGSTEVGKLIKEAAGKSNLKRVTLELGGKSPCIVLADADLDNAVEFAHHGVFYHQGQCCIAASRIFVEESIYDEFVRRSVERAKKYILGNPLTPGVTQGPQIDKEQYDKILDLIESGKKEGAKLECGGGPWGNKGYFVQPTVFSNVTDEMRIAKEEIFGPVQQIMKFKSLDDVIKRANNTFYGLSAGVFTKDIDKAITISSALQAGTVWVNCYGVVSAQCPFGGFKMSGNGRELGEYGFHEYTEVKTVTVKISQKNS
Active calls of the source: *; ? = inconclusive; / = not tested or not shown; [ ] = another dose, or the depositor's remark. An excerpt weighted towards active compounds, which were near 11% of everything screened. Unless noted, calls follow the shape of the dose curve; as a rule, active = well fitted inhibition curve with a large enough effect (not every such curve was filed as active); inconclusive = small, poorly fitted or top-dose-only effect, or another doubt; inactive = no such curve, though single readings can be large or run the other way. Unless noted, % is scaled to controls: 0 for no effect and ±100 for the full control effect.

SMILES | PNC inhibitor | HPGD inh | ALDH1A1 block
O=C(CSc1ccccn1)N/N=C/C=C/c1ccccc1 | 3 | 20µM* | 6%
Clc1ccc(CN2CCCN(Cc3ccc(Cl)cc3)C2c2cc3ccccc3c3ccccc23)cc1 | / | -15% | 14%[13.5 µM]
O=C(/C(=N\Nc1ccccc1)Sc1nnnn1-c1ccccc1)c1ccccc1 | -13 | -16% | 1.4µM*
CN1CC=C2C(C#N)=C(N)C(C#N)(C#N)C(Cc3ccccc3)C2C1 (centres undefined) | -119* | ? | ?
O=C(NCc1cn2ccsc2n1)c1cccc(C(F)(F)F)c1 | -14 | -13% | 9%
COc1ccc(-n2ccnc2)cc1 | / | / | 2%
CCN(CC)C(=O)CSc1nc2ccc(NC(=O)CSc3nnc(N)s3)cc2s1 | -100* | 14µM* | ?
O=C1C(Cl)=C(N2CCCCC2)C(=O)N1c1ccccc1Cl | 20 | -13% | ?
CC1Cc2ccccc2N1C(=O)CN1C(=O)C(=O)N(Cc2ccccc2)C1=O (centres undefined) | 5 | -21% | 32µM*
Cc1onc(-c2c(Cl)cccc2Cl)c1C(=O)N1CCc2ccccc2C1 | 81 | -8% | 8%
C=CCOC(=O)C(=O)/C=C/c1ccc2c(c1)Cc1ccccc1-2 | / | / | 1%
CCOC(=O)C1=C(C)NC(=O)C(C#N)C1c1ccco1 (centres undefined) | ? | -12% | -1%
Clc1ccc(N=c2ssnc2Cl)nc1 | / | / | -3%
O=C1CN(C(=O)CNC(=O)c2cccc(Cl)c2)c2ccccc2N1 | / | / | 0%
Cc1nn(C(C)c2n[nH]c(=S)n2-c2cccc(Cl)c2)c(C)c1[N+](=O)[O-] (centres undefined) | 86 | 22µM* | 5%
CCCS(=O)(=O)N1CCN(C(=O)COc2ccccc2)CC1 | ? | -8% | 9%
Cc1ccc(S(=O)(=O)N(C(=O)c2ccncc2)c2ccc(OC(=O)c3ccncc3)cc2)c(C)c1 | -14 | 28µM* | -1%
Cc1ccc2c(c1)C(=O)c1ccccc1CS2=O (centres undefined) | ? | -23% | 2.5µM*
O=C(CCN1CCCCCC1)c1ccccc1 | ? | -8% | 6.3µM*
CC1CN(C(=S)NC(=O)c2ccc([N+](=O)[O-])cc2)CC(C)O1 (centres undefined) | 61 | 0% | -9%
CC1CN(c2ccccc2)C(=O)CS1 (centres undefined) | 41 | 16µM* | 15µM*
CCCOC(=O)Nc1c(C)cccc1C(C)C | / | / | -4%
O=C(C1CCN(S(=O)(=O)c2cccc3cccnc23)CC1)N1CCn2c1nc1ccccc12 | -14 | -9% | 8%
Cc1ccc(S(=O)(=O)NNC(=S)Nc2ccccc2)cc1 | 35 | 11µM* | 7.5µM*
CN(C)S(=O)(=O)c1cccc(NC(=O)CN2C(=O)NC(Cc3c[nH]c4ccccc34)C2=O)c1 (centres undefined) | / | / | -9%
SMILES | PNC inhibitor | HPGD inh | ALDH1A1 block
CC(=O)Nc1ccc(OC(=O)c2cc([N+](=O)[O-])ccc2Cl)cc1 | 63 | -9% | -2%
C=CCNC(=O)C1CCN(S(=O)(=O)c2ccccc2)CC1 | ? | -1% | -7%
O=S(=O)(Nc1ccc(S(=O)(=O)N2CCCCCC2)cc1)c1cccs1 | 4 | -9% | ?
NCCC[C@@H](CC(=O)N[C@@H]1CCCC[C@H]1C(=O)N[C@H](CC(=O)N[C@@H](CCC(=O)O)CC(=O)O)Cc1c[nH]c2ccccc12)NC(=O)C[C@H](Cc1ccccc1)NC(=O)[C@@H]1CCCC[C@H]1N | / | -10% | 5%
C[C@H](NC(=O)c1nc[nH]c1C(=O)N[C@@H](Cc1ccccc1)C(=O)OC(C)(C)C)c1ccccc1 | / | / | 18µM*
O=C(CSc1nccc(=O)[nH]1)Nc1ccc(F)c(Cl)c1 | ? | -25% | ?
COc1ccc(OC)c(-n2c(=S)[nH]c3cc(C(=O)N4CCC(C(N)=O)CC4)ccc3c2=O)c1 | ? | -5% | 7%
CC(C)COCC(O)CCC(=O)NNC(=S)Nc1ccccc1 (centres undefined) | -18 | -16% | -4%
Cc1noc(C)c1S(=O)(=O)Nc1ccc(C(=O)N2CCCCC2)cc1 | -19 | 32µM* | -7%
CN(CC(=O)NC1CCCCCCC1)S(=O)(=O)c1cccc2cccnc12 | ? | 1% | -14%
COc1ccccc1NS(=O)(=O)c1cccc(NC(=O)c2ccc3ccccc3n2)c1 | ? | -6% | 4%
CC1CN(C(=O)/C=C/c2ccc3c(c2)OCO3)CC(C)O1 (centres undefined) | 28 | ? | ?
CNC(=O)c1sc2nc(-c3ccc(OC)cc3)cn2c1C | 45 | -26% | -7%
N#Cc1c(-c2ccc(C(F)(F)F)cc2)cc(-c2ccccc2)[nH]c1=S | -99* | -10% | ?
Cc1ccc(S(=O)(=O)NCCCN2CCOCC2)cc1C | -26 | -7% | -10%
Fc1ccc(Sc2ccccc2CNC2=NCCN2)cc1 | ? | -6% | -7%
C=CCc1c(OC(C)=O)c2ccccc2n(C)c1=O | -106* | -14% | 1%
[O-]/C(=C(\C(=S)Nc1cccc2ccccc12)[n+]1ccccc1)c1ccc(OC(F)F)cc1 | / | / | 19µM*
Cc1c(C(=O)Nc2ccc(-c3nnc4n3CCCCC4)cc2)oc2c1ccc1ccccc12 | ? | ? | -12%
CCN(CC)S(=O)(=O)c1ccc(C(=O)N(c2ccccc2)C2C=CS(=O)(=O)C2)cc1 (centres undefined) | / | / | -10%
COCCn1c(=O)c(-c2cn(C)c3ccccc23)nc2cnc(Oc3ccc(OC)cc3)nc21 | / | -7% | -6%
CCn1cc(/C=N\NC(=O)c2ccc(Cl)cc2)cn1 | ? | -10% | 3%
Cc1ccc(NC2CC(=O)N(Cc3ccccc3)C2=O)cc1 (centres undefined) | -16 | -7% | ?
CCC1SC(CC)C(=O)N(CC(=O)Nc2ccc3c(c2)OCO3)C1=O (centres undefined) | 12 | -8% | 0%
Cc1cccc(-n2c(-c3ccco3)n[nH]c2=S)c1 | ? | -13% | -7%
SMILES | PNC inhibitor | HPGD inh | ALDH1A1 block
Cc1cc(NC(=O)Cc2cccs2)nn1CC(=O)NCc1ccco1 | ? | 1% | -2%
COc1ccc(N(C(=O)COc2ccccc2)C2C=CS(=O)(=O)C2)cc1 (centres undefined) | 17 | -4% | -3%
Cc1cccc(NC(=O)/C(C#N)=C\c2cn(CC(=O)O)c3ccccc23)c1 | / | / | 20µM*
CCN1CCN(C(=O)c2ccc(CSc3ccc(C)cc3)cc2)CC1 | -7 | 14µM* | ?
Cc1ccc(CSc2nnc(-c3ccco3)o2)cc1 | ? | 25µM* | -8%
O=c1c(N2CCCCC2)coc2ccccc12 | 1 | -12% | 3%
NC(=O)c1c(NC(=O)c2cccs2)sc2c1CCCCCC2 | -28 | ? | ?
N#CCOc1nc(N2CCCCC2)nc(N2CCCCC2)n1 | / | / | -8%
O=c1c(O)c(-c2cccc(O)c2)oc2ccccc12 | / | 28µM* | ?
N#Cc1cn(-c2ccccc2)nc1C(=O)c1ccccc1 | 41 | -10% | -9%
Cc1cc(SCC(=O)NC(=O)NCc2ccco2)nc2c(C)cccc12 | ? | -21% | 22µM*
Cc1cc(C)nc(NC2=NCCN2C(=S)Nc2ccc(C)c(C)c2)n1 | / | / | -10%
Cc1ccc(N2CC(C(=O)Nc3ccc(S(=O)(=O)Nc4nccs4)cc3)CC2=O)cc1 (centres undefined) | / | / | 20µM*
N#CC1=C(SCc2ccccc2)NC(=O)CC1c1ccccc1 (centres undefined) | -24 | -11% | ?
Cc1ccc(C2CC(=O)Oc3ccc(O)cc32)cc1 (centres undefined) | / | ? | 32µM*
NCCOc1ccc(C23CC4CC(CC(C4)C2)C3)cc1 | / | / | 22µM*
COc1cc(C)c(NC(=S)Nc2cccc(Cl)c2)cc1OC | -13 | -5% | ?
Cc1ccc2nc(SCc3nnc(-c4cccs4)o3)[nH]c2c1 | ? | 32µM* | 22µM*
O=C(N/N=C/C=C/c1ccco1)c1cccnc1 | 38 | -18% | ?
c1ccc2c(-n3cccn3)cccc2c1 | 16 | -9% | 5%
Cc1ccc(-n2nnnc2SCC(=O)c2ccc3c(c2)NC(=O)CO3)c(C)c1 | 5 | -11% | ?
CCc1ccc(OCC(=O)NC(=S)Nc2cccc(CO)c2)c(Br)c1 | 30 | -20% | -10%

From PubChem
